Test results published in PubChem BioAssay AID1578 (Sanford-Burnham Center for Chemical Genomics, 2009).
Hit rate of the full screen: of about 290,000 compounds, about 3,000 (1%) were called active. Cut-off read from the data, not from the text of the source: active = inhibition mostly above about 36% (no sharp cut-off); inactive = mostly below about 34%. Many of the other results were omitted from the sample, so actives are more common in it than they were.

Assay: NOD1 signaling inhibitors, primary screen, cell-based, luminescence, uHTS (AID 1578);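 note: HEK-293T reporter cells stimulated with the NOD1 agonist gamma-tri-DAP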
Conditions: NOD1-driven NF-kB luciferase reporter cells, at 4 µM, stronger effect = higher value

| SMILES | inhibition |
| --- | --- |
| Cc1ccccc1N(C(=O)Cc1ccsc1)C(C(=O)NC1CCCCC1)c1ccc(F)cc1 (stereo unspecified) | -25.2% (inactive) |
| OC(COC(c1ccc(F)cc1)c1ccc(F)cc1)CN1CCCC1 (stereo unspecified) | 40.5% (active) |
| CN(C)c1cccc(C(=O)NNC(=S)NC2CCCC2)c1 | -23.1% (inactive) |
| O=C(O)c1ccc(N/N=C/c2ccc(C(F)(F)F)cc2)cc1 | 17.4% (inactive) |
| CC(NC(=O)c1cnc2ccccc2n1)c1ccccc1 (stereo unspecified) | 78.3% (active) |
| COC(=O)c1cccc(NC(=O)NC(=O)c2ccc(Cl)cc2)c1 | 11.7% (inactive) |
| COc1cc(C(=O)NCc2ccc(-c3nc4ccccc4s3)cc2)cc(OC)c1OC | -45% (inactive) |
| CCOc1ccc(N(C)c2ccc(/C=C3/SC(=S)NC3=O)cc2)cc1 | 43.6% (inactive) |
| CC1=CC(C)(C)N2C(=O)C3(C(C#N)=C(N)OC4=C3C(=O)CC(C)(C)C4)c3cc(C)cc1c32 (stereo unspecified) | 13.2% (inactive) |
| COc1cccc(C(=O)Nc2nnc(S(=O)(=O)N(C)Cc3ccc(F)cc3)s2)c1 | 16.8% (inactive) |
| Cc1cccc(CC(=O)OCn2nnc3ccccc3c2=O)c1 | -15.8% (inactive) |
| CC(=O)N1CCOc2ccc(S(=O)(=O)NC(C)c3ccccc3)cc21 (stereo unspecified) | 1.8% (inactive) |
| COc1cc(NC(=O)c2ccc([N+](=O)[O-])o2)ccc1NC(=O)c1cccs1 | 9.1% (inactive) |
| CC1CC(C)CN(Cc2nc(N)nc(Nc3ccc4ccccc4c3)n2)C1 (stereo unspecified) | -11.4% (inactive) |
| O=C(CN1C(=O)S/C(=C\c2cccs2)C1=O)Nc1ccc(O)cc1C(=O)O | 38.9% (inactive) |
| COc1ccccc1N(C(=O)c1ccco1)C(C(=O)NC1CCCC1)c1ccc(N2CCOCC2)cc1 (stereo unspecified) | 37.6% (inactive) |
| Cc1nc2ccc(NS(=O)(=O)c3ccc(F)cc3)cc2s1 | 7.8% (inactive) |
| Cc1[nH]n(-c2ccccc2)c(=O)c1-c1ccc(Cl)cc1 | -30.5% (inactive) |
| O=C1N/C(=N/c2ccccn2)SC1Cc1ccccc1 (stereo unspecified) | -21% (inactive) |
| CCN(CC)c1ccc(C(=O)n2cnc3ccccc32)cc1 | 38.7% (active) |
| COc1cc(-c2nnc3sc(C4CCCCC4)nn23)cc(OC)c1OC | -20.6% (inactive) |
| Cc1ccc2c(c1)c1c3n2CCN(C(=O)CCl)C3CCC1 (stereo unspecified) | 52.3% (inactive) |
| CC(=O)c1ccccc1NC(=O)CCCNC(=O)c1ccc(Cl)cc1 | 17.3% (inactive) |
| O=S(=O)(Nc1ccc2cn[nH]c2c1)c1ccc(Cl)cc1 | -12.5% (inactive) |

| SMILES | inhibition |
| --- | --- |
| CCN(CC)CC(=O)Nc1cccc(S(=O)(=O)N2CCCC2)c1 | -15.1% (inactive) |
| O=[N+]([O-])c1ccc(S(=O)(=O)N/N=C/c2ccco2)cc1 | -34.8% (inactive) |
| CN(C)C(=O)CN1CCN(c2nc3nonc3nc2N2CCCCC2)CC1 | -28.9% (inactive) |
| COc1ccc(NC2CCCN(C(=O)CCCN3CCCCC3=O)C2)cc1 (stereo unspecified) | 19.3% (inactive) |
| Cc1ccc(C(=O)CSc2ncnc3sc4c(c23)CCCC4)cc1 | 31% (inactive) |
| COC(=O)c1cccc(N(C(=O)c2cnccn2)C(C(=O)NCc2ccccc2)c2ccco2)c1 (stereo unspecified) | -29.2% (inactive) |
| CC(C)[C@H](NC(=O)N1CCn2c1nc1ccccc12)C(=O)N[C@H](C(=O)O)c1ccccc1 | 68.4% (active) |
| COc1ccc(C(=O)NC(=S)NNC(=O)[C@H]2C[C@@H]2c2ccccc2)cc1OC | -2.6% (inactive) |
| Cc1ccccc1NC1=CC(=O)CC(C)(C)C1 | 1.1% (inactive) |
| CC(C)c1cccc(C(C)C)c1NC(=O)c1ccccc1 | -17.6% (inactive) |
| COc1cc(Cl)ccc1OCc1cc(C(=O)N(C)Cc2cccc3cnccc23)no1 | 11.4% (inactive) |
| COc1cc(C(C(=O)NC2CCCCC2)N(Cc2ccco2)C(=O)c2cnccn2)cc(OC)c1OC (stereo unspecified) | -34.1% (inactive) |
| CC1Cc2ccccc2N1C(=O)CSc1nnc2c(n1)[nH]c1ccc(F)cc12 (stereo unspecified) | 48.5% (active) |
| CCN(CC)S(=O)(=O)c1cc([N+](=O)[O-])ccc1NNC(=O)Nc1ccc(F)cc1 | 2% (inactive) |
| Cc1ccc(NC(=O)CCc2nc3ccccc3s2)c(O)c1 | 43% (active) |
| Cc1cc(-c2ccc(C)c(S(=O)(=O)N3CCN(c4ccccn4)CC3)c2)on1 | -13% (inactive) |
| O=C(O)c1ccc(N2C(=O)/C(=C/C=C/c3ccccc3)SC2=S)cc1 | -13.7% (inactive) |
| CC(C)C(C)NC(=O)COC(=O)c1cc(S(=O)(=O)N(C)C)ccc1N1CCCC1 (stereo unspecified) | -50.6% (inactive) |
| CC(C)C[C@H](N)c1nnc(SCc2ccc(Cl)cc2)o1 | 20.5% (active) |
| COc1cccc(CN2CCCC(C(=O)c3ccc4c(c3)OCO4)C2)c1O (stereo unspecified) | -27.5% (inactive) |
| COc1ccc(C2NCCn3cccc32)cc1 (stereo unspecified) | 112% (active) |
| CC(=O)Nc1c(C)cc(S(C)(=O)=O)cc1C | -12.2% (inactive) |
| CCN(CC)CC1CCCCN1CC(=O)N1c2ccccc2C(=O)Nc2cccnc21 (stereo unspecified) | 5.4% (inactive) |
| Cn1c(=O)c2nc3ccccc3nc2n(C)c1=O | -21.3% (inactive) |

| SMILES | inhibition |
| --- | --- |
| COCc1[nH]nc2c1C(c1cccc(OC)c1)C(C#N)=C(N)O2 (stereo unspecified) | 4.9% (inactive) |
| Cc1cccc(Nc2ncnc(N)c2[N+](=O)[O-])n1 | 28.6% (inactive) |
| O=[N+]([O-])c1cc(Cc2ccccc2)cc(C=Nc2ccc(N3CCOCC3)cc2)c1O | 34% (inactive) |
| O=C(O)/C(=C\c1cccs1)Sc1nnc(-c2ccc(F)cc2)o1 | -11.6% (inactive) |
| CSc1nc(C)cc(OCCNS(=O)(=O)c2cc(C)ccc2C)n1 | -15% (inactive) |
| Cc1ccc(Nc2ncnc3c2nnn3Cc2ccccc2)cc1 | -7.5% (inactive) |
| CCn1c(C)cc(/C=C2\NC(=O)N(CC(=O)Nc3cccc(C)c3)C2=O)c1C | 9.5% (inactive) |
| NC(=O)c1ccc(NC(=O)c2ccc(CN3CCOCC3)cc2)cc1 | -20.3% (inactive) |
| COc1ccc(/C=N/Nc2ccccn2)cc1OC | 1.4% (inactive) |
| COc1cccc2cc(C(=O)NC(C)C3CCCO3)c(=O)oc12 (stereo unspecified) | -27.3% (inactive) |
| O=C(CSc1ccc2c(c1)OCCO2)Nc1ccc(N2CCOCC2)cc1 | -37.2% (inactive) |
| CCC(C(=O)NC1CCCC1)N(C(=O)Cn1nnc(-c2ccc(OC)c(OC)c2)n1)c1cccc(O)c1 (stereo unspecified) | -30.7% (inactive) |
| O=C1NN(c2ccccc2)C(=O)/C1=C/c1ccc(-c2ccc(C(=O)O)cc2)o1 | -32% (inactive) |
| O=C(NCCCN1CCN(c2ccccc2F)CC1)C1CC(=O)N(C2CCCC2)C1 (stereo unspecified) | 14.3% (inactive) |
| Cc1ccc(N=Nc2c(N)[nH]n3c(=O)cc(-c4ccccc4)nc23)cc1 | 76% (active) |
| Cc1cccc2sc(NC(=O)CSc3cn[nH]n3)nc12 | 19% (inactive) |
| COc1cc(-c2cc(C(=O)Nc3cccc(C(C)=O)c3)c3ccccc3n2)cc(OC)c1OC | 63.6% (active) |
| CC(C)(C)NC(=O)C1CCN(S(=O)(=O)c2cccc(C(F)(F)F)c2)CC1 | -13.7% (inactive) |
| O=c1[nH]cnc2cc(-c3ccc(Br)cc3)sc12 | -63.3% (inactive) |
| O=C(CCl)N(c1ccccc1)C1CCCCC1 | 34.4% (inactive) |
| CC(=O)c1ccc(N2CCN(S(=O)(=O)c3ccc4c5c3CC(=O)N5CC(C)S4)CC2)cc1 (stereo unspecified) | -20.1% (inactive) |
| CC(CNC(=O)COc1ccccc1)OC(=O)Nc1cccc(Cl)c1 (stereo unspecified) | 16.6% (inactive) |
| Cc1cccc(NC(=S)N=Nc2c(O)[nH]c3ccccc23)c1 | -18.3% (inactive) |
| COC(=O)c1ccc2nc(C)c(C)nc2c1 | -2.5% (inactive) |

| SMILES | inhibition |
| --- | --- |
| CCS(=O)(=O)N1CCN(S(=O)(=O)c2ccc3c(c2)OCCO3)CC1 | 24.1% (inactive) |
| O=[N+]([O-])c1ccc(COc2ccc(-c3[nH]ncc3-c3ccc(Cl)cc3)c(O)c2)cc1 | 5.4% (inactive) |
| O=C(CCCN1C(=O)/C(=C\c2cccs2)SC1=S)Nc1ccccn1 | 4.3% (inactive) |
| Cc1ccc(Nc2nc(N)nc(CSC(=S)N3CCOCC3)n2)c(C)c1 | -10% (inactive) |
| Cc1cc(=O)oc2c(C)c(OCC(=O)N3CC[C@@]4(O)CCCC[C@H]4C3)ccc12 | -30.1% (inactive) |
| CC(C)(C)C(=O)Nc1cc2nn(-c3ccccc3)nc2cc1Cl | 87.1% (active) |
| CNC(=O)C1CCN(S(=O)(=O)c2c(C)noc2/C=C/N(C)C)CC1 | -22.5% (inactive) |
| O=Nc1c(O)n(Cc2ccccc2)c2ccccc12 | 9.5% (inactive) |
| Cc1ccc(OCC(=O)Nc2ccc(NC(=O)c3ccccc3)cc2)cc1C | -12.6% (inactive) |
| CC1CC(=S)Nc2ccccc2N1Cc1ccccc1 (stereo unspecified) | -2.8% (inactive) |
| CCOC(=O)c1c(CSc2ccc(C)cc2)n(C)c2cc(Br)c(O)c(CN(C)C)c12 | -29.9% (inactive) |
| CN(C)S(=O)(=O)c1cccc(C(=O)OCC(=O)Nc2sccc2C#N)c1 | 5.6% (inactive) |
| CCO[C@H]1OC(C(=O)N2CCN(C)CC2)=C[C@@H](C)[C@@H]1CCCO | -35.3% (inactive) |
| N#CCC(=O)Nc1ccc(C(=O)OCC(=O)NCCCc2ccccc2)cc1 | 5.1% (inactive) |
| CCc1ccccc1NC(=O)c1cc(-c2ccc(OC)cc2)on1 | -2% (inactive) |
| C/C(=N\N=C(/N)SC1CC(=O)N(c2ccccc2)C1=O)c1cccs1 (stereo unspecified) | 15.7% (inactive) |
| N#C/C(=C(/O)c1ccc([N+](=O)[O-])s1)c1nc2ccccc2[nH]1 | 71.6% (active) |
| COc1cc(OC)c(OC)cc1/C=C1/Cc2ccccc2C1=O | -5% (inactive) |
| Cn1c(=O)c2c(nc(N3CCN(c4ccc([N+](=O)[O-])cc4)CC3)n2C)n(C)c1=O | 0.8% (inactive) |
| Cc1ccc(S(=O)(=O)Nc2ccccc2-c2ccccc2)cc1 | 18.4% (inactive) |
| CC(C)Cn1c(N)c(C(=O)COC(=O)Cc2cccs2)c(=O)n(C)c1=O | -8.8% (inactive) |
| O=C(COc1ccccc1)OC(C(=O)c1ccccc1)c1ccccc1 (stereo unspecified) | -26.7% (inactive) |
| CN(C)c1ccc(/C=C/c2cccc[n+]2[O-])cc1 | 2.7% (inactive) |
| O=C(c1ccc(Cl)cc1)N1CCN(CCc2ccccn2)CC1 | -13% (inactive) |
